Assay outcomes (PubChem BioAssay)
The full list was thinned out, with hits kept by preference.
FECH inh: blocks human mitochondrial ferrochelatase activity; AID 1671448; calls only at 10 µM (by protocol); purified FECH, Ni-mesoporphyrin absorbance 550 nm; P22830; 20,000 compounds, 3.3% hits;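 active = enzyme reaction rate more than 3 SD below the solvent-only control wells on the same plate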;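 also: lower slope than DMSO wells means FECH inhibition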
Target sequence (P22830 whole entry, looked up): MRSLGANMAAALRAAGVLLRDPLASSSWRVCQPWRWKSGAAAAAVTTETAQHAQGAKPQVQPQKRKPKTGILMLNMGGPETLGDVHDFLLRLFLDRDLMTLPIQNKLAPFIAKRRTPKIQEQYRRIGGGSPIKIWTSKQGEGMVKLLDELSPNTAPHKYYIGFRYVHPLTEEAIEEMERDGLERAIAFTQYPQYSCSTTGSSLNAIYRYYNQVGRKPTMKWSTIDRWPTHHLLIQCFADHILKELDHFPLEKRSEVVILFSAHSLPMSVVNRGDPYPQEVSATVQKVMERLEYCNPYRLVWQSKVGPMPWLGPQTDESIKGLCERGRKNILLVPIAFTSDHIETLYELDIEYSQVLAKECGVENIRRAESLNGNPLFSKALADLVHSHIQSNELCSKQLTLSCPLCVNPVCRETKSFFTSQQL
* hit, by the source's call; i = inactive; + = active, no number.

SMILES	FECH inh
COc1ccc(OC)c(Nc2nc(NCc3ccccc3OC)nc3c2cnn3-c2ccccc2)c1	i
O=C(NCCCN1CCN(c2ccc(F)cc2)CC1)C1CCCN1c1nnc(N2CCCC2=O)s1 (stereo unspecified)	+
CCOC(=O)c1c(NC(=O)c2ccc(N3C(=O)CCC3=O)cc2)sc2c1CCN(C(C)C)C2	+
COc1ccc(CNc2nc3nc(CNc4ccc(OC)cc4)cc(=O)n3[nH]2)cc1	i
COc1ccccc1OCC(=O)Nc1cc(C)nn1-c1ncnc2c1cnn2-c1ccc(F)cc1	i
CCc1ccc(N2C(=O)N(Cc3cc(F)cc(F)c3)c3ccccc3S2(=O)=O)cc1	+
CCCc1cc(Sc2ccc(NC(=O)c3ccc(C)cc3)cc2)n2ncnc2n1	i
CCOc1ccc(NC(=O)CN2CCN(Cc3cccc(C)c3)S2(=O)=O)cc1	i
FC(F)(F)c1ccc(-c2ccnc3[nH]ccc23)nc1	i
Cc1ccc(OCc2nc(CCc3ccccc3)n[nH]2)cc1	i
CCCc1nc(C(=O)N2CCCC3(C2)C(=O)N(C)c2ccccc23)cs1 (stereo unspecified)	i
COc1ccccc1C(=O)Nc1cccc(OCc2cc(=O)n3ccc(C)cc3n2)c1	+
CC(C)CC(=O)Nc1nc2n(n1)C(c1ccc(Cl)cc1)C=C(c1ccc(Cl)cc1)N2 (stereo unspecified)	+
O=C(CN1CCCN(Cc2cccc(F)c2)S1(=O)=O)Nc1ccccc1	i
O=c1c(NCc2ccccc2Cl)c(-c2ccc3c(c2)CCCC3)c1=O	i
CCCc1c(C)nc2ncnn2c1Sc1ccc(NC(=O)c2ccccc2Br)cc1	i
Cc1ccc(CN2CCCN(CC(=O)Nc3ccc(C)c(C)c3)S2(=O)=O)cc1	i
COc1cccc(-c2cc(N3CCN(S(=O)(=O)c4cccc(Cl)c4)CC3)ncn2)c1	i
CCC1CCC(C(=O)NCC(=O)N2CCC(CN)C2)CC1 (stereo unspecified)	i
CCOC(=O)C1CCCN(S(=O)(=O)c2cc(N3C(=O)CCS3(=O)=O)ccc2C)C1 (stereo unspecified)	+
COC(=O)CN1CCC(NC2CCCC(C)(C)C2)CC1 (stereo unspecified)	i
Cc1ccc(S(=O)(=O)N(Cc2nc3nc(C)c(Cl)c(C)n3n2)c2ccccc2)cc1	i
O=S(=O)(Nc1nc2n(n1)C(c1ccccc1)C=C(c1ccccc1)N2)c1ccc(Cl)cc1 (stereo unspecified)	i
CCc1ccc(S(=O)(=O)Nc2cnc(N3CCC(N4CCCCC4)CC3)c(C(=O)O)c2)cc1	i
CCc1cc(N2Cc3cnn(CCO)c3C2)nc(N2CCCC2)n1	i
SMILES	FECH inh
Cc1ccn2c(=O)cc(COc3cccc(NC(=O)c4ccco4)c3)nc2c1	+
CCc1cc(Sc2ccc(NC(=O)Nc3cccc(F)c3)cc2)n2ncnc2n1	i
O=c1cc(CN2CCCCC2)nc2nc(NCc3ccc(Cl)cc3)[nH]n12	i
CCc1nc(OCC(=O)NCc2ccc(C)cc2)c2c(-c3ccc(F)cc3)noc2n1	i
COc1cccc(CCn2ccnc2C2CCOC(C)(C)C2)c1 (stereo unspecified)	i
Cc1ccc(Nc2c(-c3ccc4c(c3)CCCC4)c(=O)c2=O)c(Cl)c1	i
Cc1cc(C)c(NC(=O)Cn2nc(-c3ccc(C)c(S(N)(=O)=O)c3)c3c(c2=O)CCCC3)c(C)c1	i
CCc1c(C)nc2ncnn2c1Sc1ccc(NS(=O)(=O)c2ccc(OC)c(OC)c2)cc1	i
CCC(=O)Nc1ccccc1-c1nnc(SCC(=O)Nc2cccc(Cl)c2Cl)[nH]c1=O	i
COc1cccc(-c2cc(N3CCN(C(=O)NCc4ccc(C)cc4)CC3)ncn2)c1	i
O=c1cc(CNc2ccc(Cl)cc2)nc2nc(NCc3ccc(F)cc3)[nH]n12	i
CCc1c(C)nc2ncnn2c1Sc1ccc(NC(=O)c2c(OC)cccc2OC)cc1	i
COc1cc(S(=O)(=O)N2CCN(c3nc(C)cc(N4CCCCC4)n3)CC2)c(C)cc1C	i
CCn1c(=O)n(Cc2ncc(C)c(OC)c2C)c(=O)c2cnc(-c3ccc(OC)cc3)nc21	i
CCOc1ccccc1C(=O)Nc1ccccc1SCc1cc(=O)n2c(ncn2C(C)C)n1	i
CC(C)NC(=O)C1CCC(Cn2c(=O)c3sccc3n(CC(=O)NC3CCCCC3)c2=O)CC1 (stereo unspecified)	i
CCc1c(C)nc2ncnn2c1Sc1ccc(NC(=O)Nc2ccc(F)cc2)cc1	i
CN(C)c1nc(Nc2ccc(Cl)cc2)c2cnn(-c3ccccc3)c2n1	i
CCN(CC)CCCNC(=O)C1CCN(c2ccc(-c3ccc(C)cc3)nn2)CC1	i
Cc1cccc(-c2cc(N3CCN(C(=O)NC4CCCCC4)CC3)ncn2)c1	i
O=C(NC(c1ccccc1)c1ccccc1)c1nc[nH]c1C(=O)NCc1ccccn1	+
O=C(NCc1ccc(Cl)cc1)c1nc(N2CCOCC2)c2oc3ccccc3c2n1	i
CCc1ccc(Cn2c(CNS(=O)(=O)c3ccc([N+](=O)[O-])cc3)nc3cccnc32)cc1	+
O=C1c2cccnc2CN1CCC(c1ccccc1)c1ccco1 (stereo unspecified)	i
Cc1cccc(C)c1NC(=O)CN1CCN(Cc2ccc(F)cc2Cl)S1(=O)=O	i
SMILES	FECH inh
O=C(NCC1COc2ccccc2O1)c1cn(CCc2ccccc2)nn1 (stereo unspecified)	i
Cc1ccc(S(=O)(=O)N2CCC(CC(=O)N3CCN(c4ccccc4)CC3)CC2)cc1	i
NC(=O)C1(N2CCCCC2)CCN(c2ncnc3sc4c(c23)CCNC4)CC1	i
Cc1cccc2c(=O)n(CCN3CCCC(c4ccccc4)C3)cnc12 (stereo unspecified)	i
Cc1ccc(NCc2nc3nc4c(c(=O)n3[nH]2)CCC4)c(C)c1	+
Clc1cccc(Nc2nc(N3CCN(c4ccccc4)CC3)nc3c2cnn3-c2ccccc2)c1	i
CC(C)c1ccc2c(c1)-c1ccccc1S(=O)(=O)N2CC(=O)NCCN1CCOCC1	i
Nc1nc(CCC(=O)N2CCOC(c3ccc(Cl)cc3)C2)cs1 (stereo unspecified)	i
CCCNC(=O)c1[nH]cnc1C(=O)NC1CCCCC1	i
Cc1nnnn1-c1ccc(Cc2n[nH]c(Cc3ccccc3)n2)cc1	+
COc1ccccc1CNC(=O)c1[nH]cnc1C(=O)NC1CCCc2ccccc21 (stereo unspecified)	+
CSc1nc(NCc2ccc(F)cc2)c(C#N)c(-c2ccc(C)cc2)n1	i
Cc1nc2nc(-c3ccccc3)nn2c(Sc2ccccc2NC(=O)COc2ccc(Cl)cc2)c1C	+
CCN(Cc1ccc(CO)o1)Cc1c(C)nn(CC)c1C	i
CCn1ncnc1C(C)Nc1cc(OC)ncn1 (stereo unspecified)	i
CCc1ccccc1Nc1cc(C)nc2nc(-c3cccnc3)nn12	i
CN1CC(=O)N(CC(=O)Nc2ccc(-c3ccno3)cc2)c2ccccc2C1=O	+
Cc1ncc(-c2c(-c3ccccc3)ncn2CCCc2ccncc2)s1	i
